# Sampled rows, rich in hits. Any-hit rate of the full collection: about 8.2%.
# KB-3-1 tox – KB-3-1 parental cell cytotoxicity; KB-3-1 viability, CellTiter-Glo ATP luminescence, 72 h; AID 1347075; Potency, µM (top dose mostly 46.1 µM), hits mostly cytotoxic; 1.4% of 400,000 active; note: % is set by controls: 0 for no effect and ±100 for the full control effect; nearly all actives have a fitted effect of over 60% in size
#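 Cytotoxicity in the drug-sensitive parental line KB-3-1 was scored as loss of CellTiter-Glo luminescence following 72 h incubation with compound. Values come from curve fitting of normalized concentration-response data.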
# MCF10A rerep – induces DNA re-replication in MCF 10a normal breast cells; 2.9% of 350,000 active; Potency, µM (doses to about 46.1 µM), for the others: top-dose activity, positive = re-replication, actives largely listed as activators; MCF 10A DNA re-replication, Hoechst nuclear intensity, 48 h; AID 624296; note: % of control where 0% means no effect; nearly all actives have a fitted effect of over 50% in size
# SW480 rereplic – inducers of DNA re-replication in SW480 colon cancer cells. SW480 DNA re-replication, Hoechst DNA content imaging, 48 h. Potency, µM (titrated, usually from 46.1 µM), for inactives: at the top dose re-replication activation, usual class: activators. 1.8% of 340,000 active. AID 624297; note: % of control where 0% means no effect; nearly all actives have a fitted effect of over 55% in size
#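 Quantitative HTS format with DMSO vehicle controls; 48 hr drug incubation at 37 C, then 40 min Hoechst staining and scanning imager measurement at 405 nm excitation.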
# KB-V1 cytotox – KB-V1 MDR subline cytotoxicity; KB-V1 MDR cells viability, CellTiter-Glo, 72 h; Potency, µM (series often up to 46.1 µM), actives largely listed as cytotoxic; 3.4% of 400,000 active; AID 1347076; note: % is set by controls: 0 for no effect and ±100 for the full control effect; nearly all actives have a fitted effect of over 60% in size
#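 Drug-selected KB-V1 cells, grown in DMEM lacking phenol red with 10% FBS, receive compound titrations; after three days at 37 degrees C, surviving cell ATP is quantified by CellTiter-Glo luminescence and responses normalized and curve-fitted.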
# ELG1 repair inh – blocks ELG1-dependent DNA repair in HEK293T cells | HEK293T ELG1-luciferase reporter, luminescence, 16 h; DNA damage induced by 5-fluorouridine | Potency, µM (series often up to 46.1 µM), for the others: top-dose activity change, negative = inhibition, actives largely listed as inhibitors | 2.3% of 330,000 active | AID 504467; note: % is set by controls: 0 for no effect and ±100 for the full control effect; nearly all actives have a fitted effect of over 55% in size
#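 5-Fluorouridine DNA damage + compound/DMSO, 2,000 cells/well, 16 h, 37 °C/5% CO2. ONE-Glo, 30 min RT, luminescence. Readout = decrease in reporter signal.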
# * hit, by the source's call; i = inactive; u = inconclusive; x = not tested or not shown; [ ] = remark or other dose. Calls come from the whole dose curve; as a rule, active = well fitted curve in the direction sought with a large enough effect; inconclusive = small, poorly fitted or top-dose-only effect, or another doubt; inactive = no such curve, though single readings can be large; an effect the other way counts as inactive or inconclusive. Potency is the fitted concentration of half-maximal effect.
SMILES,KB-3-1 tox,MCF10A rerep,SW480 rereplic,KB-V1 cytotox,ELG1 repair inh
O=C(CSc1nc2c(cnn2-c2ccc(F)cc2)c(=O)[nH]1)Nc1ccc(Br)cc1,i,x,x,i,x
CCCCSc1nc2sc3c(c2c(=O)n1-c1ccccc1)CCN(C)C3,i,u,23%,i,u
CN(C)c1ccc(N=Nc2ccccc2C(=O)OCC(=O)NCC2CCCCC2)cc1,i,18%,17%,7.3µM*,u
O=C(CSc1ccsc1[N+](=O)[O-])N1CCN(c2ccc(Cl)cc2)CC1,i,-1%,2%,i,0%
CCN(CC)CCNc1nc2cc(OC)c(OC)cc2c2nc(-c3ccccc3)nn12,16µM*,19%,18%,9.2µM*,u
CCOC(=O)c1sc(Nc2nc3c(OC)cccc3s2)cc1C,i,23µM*,u,u,u
Cc1ccc2cc3c(NC(=O)c4ccco4)nn(C)c3nc2c1,u,18µM*,u,u,-20%
O=C(c1ccc(S(=O)(=O)c2ccc(F)cc2)c([N+](=O)[O-])c1)N1CCCCCC1,i,u,u,8.2µM*,u
Cc1cc(-c2ccc(C)c(S(=O)(=O)N3CCC(C)CC3)c2)on1,i,x,x,u,x
COC(=O)Nc1nc(-c2ccccc2)c(C(=O)c2ccccc2)s1,0.16µM*,0.23µM*,0.41µM*,u,5%
CCC(=O)Nc1nc(C)c(-c2csc(Nc3ccc(C(=O)O)cc3)n2)s1,i,12%,5%,i,0%
COCCNC(=O)c1c(NC(=O)c2cc(=O)c3cc(C)cc(C)c3o2)sc2c1CCCC2,i,x,x,i,x
Cc1ccc(C2=N/C(=C\c3cccs3)C(=O)N2Nc2ccccc2)cc1,u,-3%,0%,u,15µM*
CCOc1ccc(C(C(=O)Nc2ccc(F)cc2)N(C(=O)Cn2nnc3ccccc32)C2CC2)cc1 (stereo unspecified),i,8%,u,23µM*,u
CCCCn1c(SCC(=O)N2CCCC2)nc2c1c(=O)n(C)c(=O)n2C,i,-3%,-2%,9.2µM*,-10%
OC(c1ccccc1)(c1nc(-c2cccc(C(F)(F)F)c2)cs1)C(F)(F)F (stereo unspecified),i,x,x,u,x
CN1CCN(c2ccc(S(=O)(=O)N3CCOCC3)cc2NC(=O)Cc2ccccc2F)CC1,i,16%,4%,i,7%
COc1cc(NC(=O)C2CCN(c3cnc4ccccc4n3)CC2)cc(OC)c1OC,i,x,x,i,x
COc1ccc(-n2nc(C(=O)c3cccs3)cc(-c3nc4ccccc4[nH]3)c2=N)cc1,u,7%,u,16µM*,u
CC(C)n1nnnc1SCC(=O)NC1CCCC1,i,-1%,-11%,i,u
COc1ccc(-c2sc3cc4c(cc3c2C#Cc2cncn2C)OCO4)cc1,i,-1%,6%,i,-14%
CCOC(=O)[C@H]1[C@H]2COc3ccccc3[C@@H]2N2C(=O)[C@@H](CO)NC(=O)[C@@]12C,i,2%,-11%,i,21%
Cc1ccc(-n2c(SCC(N)=O)nc3c(c2=O)C2(CCCC2)Cc2ccccc2-3)cc1,u,u,0%,10µM*,-20%
Cc1cc(Nc2cccc(C(F)(F)F)c2)nc2ccc(NC(=O)c3cccc(Cl)c3)cc12,u,x,x,i,x
CC(C)C(=O)N1CCN(S(=O)(=O)c2ccc3ccccc3c2)CC1,i,1%,2.9µM*,i,u
SMILES,KB-3-1 tox,MCF10A rerep,SW480 rereplic,KB-V1 cytotox,ELG1 repair inh
O=C(COC(=O)c1cc2ccccc2oc1=O)Nc1cccc(Br)c1,i,5%,-7%,i,12%
COc1ccc(CCCC(=O)NCc2ccccc2)cc1C,u,8.2µM*,u,6.5µM*,-2%
Cc1cc(/C=C2/C(=N)N3C(=NC2=O)SN=C3S(C)(=O)=O)c(C)n1-c1ccc(F)cc1,i,21µM*,-3%,i,u
O=C(N[C@@H](Cc1ccccc1)C(=O)NC1CCCCC1)c1ccco1,i,15%,0%,13µM*,u
CCSc1nnc(NC(=O)c2ccc(C)o2)s1,i,2%,-2%,18µM*,u
C1CN(CCN2CCOCC2)CCN1,i,u,-80%,i,15%
CCCOc1ccc([C@@H]2C3CN(C(=O)OCC)CC=C3C(C#N)=C(N)C2(C#N)C#N)cc1OC (stereo partly specified),i,13%,11%,i,u
c1ccc(Oc2ccccc2-c2cc(NCCc3cccnc3)n3nccc3n2)cc1,i,x,x,i,x
CCc1cccc(C)c1NC(=O)COC(=O)c1c2c(nc3ccccc13)/C(=C\c1cccs1)CCC2,i,10µM*,18µM*,15µM*,15µM*
CN(C)CCCNc1nccc(N2CCN(C)CC2)n1,i,x,x,i,x
Cc1nnc(Sc2nc3c(c(=O)n(C)c(=O)n3C)n2Cc2ccc(Cl)cc2)s1,i,u,-708%,u,-22%
C(#Cc1ccccc1)C[N+]1(CC#Cc2cccc3ccccc23)CCCC1,16µM*,u,4%,i,-16%
CCNc1ccc(Br)cc(C(=O)/C=C/c2ccc(Cl)cc2Cl)c1=O,u,21µM*,u,18µM*,u
Cc1ccc(-c2cc(NC=O)c3ncc(-c4cccc(C(=O)N(C)C)c4)n3c2)cc1,u,x,x,i,x
O=C(O)CSc1nc(-c2ccccc2)nc2c1oc1ccccc12,i,0%,-5%,i,0%
O=C(C[n+]1cccc2cc(Cl)ccc21)c1ccc(Br)cc1,u,x,x,i,x
CC(C)C1C(=O)N(Cc2cn(CCC3OCCO3)nn2)CCS(=O)(=O)N1Cc1ccc(-c2ccccc2Cl)cc1 (stereo unspecified),i,x,x,u,x
CCOC(=O)c1c(-c2ccc(C)o2)csc1NC(=S)NC(=O)c1ccccc1Br,u,u,u,16µM*,u
CCCCN(C(=O)NC(=O)Nc1nc2ccc(OC)cc2s1)S(C)(=O)=O,u,-8%,u,9.2µM*,u
Cc1cccc(NC(=O)CN2CCN(C(=O)CNC(=O)c3ccc(-c4ccccc4)cc3)CC2)c1C,i,x,x,u,x
COc1ccc(NC(=O)CSc2nnc(CN3CCOCC3)n2C)cc1Cl,i,2%,1%,i,x
O=C(NCCc1ccccc1)c1coc(=O)c(Br)c1,u,u,10µM*,u,u

# Assay outcomes deposited in PubChem BioAssay by National Center for Advancing Translational Sciences (NCATS).
